# Assay results published in PubChem BioAssay AID624137 (Broad Institute, 2012).
# Screen size: about 31,000 compounds; about 360 (1.2%) were called active. No rule for the calls is given here. The list comes from a sample in which actives are over-represented; it also holds similar structures and randomly drawn compounds.
# Target: DNA-binding protein inhibitor ID-4 (Homo sapiens) (UniProt P47928)
# Assay: PubChem AID 624137;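 also: a binder raises fluorescence above local background on the spot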
# Settings: small molecule microarray, Flag-ID4 binding, fluorescence F/B
# DNA-binding protein inhibitor ID-4 (Homo sapiens), sequence (P47928 whole entry, looked up): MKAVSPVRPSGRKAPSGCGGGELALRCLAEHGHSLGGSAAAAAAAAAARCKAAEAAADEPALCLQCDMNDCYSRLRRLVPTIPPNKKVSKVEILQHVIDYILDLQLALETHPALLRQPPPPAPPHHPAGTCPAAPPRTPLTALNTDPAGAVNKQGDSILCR
row,SMILES,outcome
1,Cc1cc(OCc2cc(C(=O)O)oc2C)c2c3c(c(=O)oc2c1)CCCC3,inactive
2,c1cncc(CNCCc2c[nH]c3ccccc23)c1,active
3,Cc1ccc(OC(=O)N(C)C[C@@H]2OCc3cnnn3CCCC(=O)N([C@H](C)CO)C[C@@H]2C)cc1,inactive
4,COc1ccc2[nH]cc(CCNCc3ccc(Br)cc3)c2c1,inactive
5,COC(/C=C/CC/C=C/C(=O)O)C(O)C(C)C(O)/C(C)=C/C(C)C(=O)CCCC1CC(=O)NC(=O)C1 (stereo not given),inactive
